Assay results published in PubChem BioAssay AID485346 (Sanford-Burnham Center for Chemical Genomics, 2010).
Among all 330,000 compounds or so, about 10,000 (3%) were called active.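 Rule for the calls: active = inhibition of at least 50% at 8 µM in the primary screen; inactive = the rest.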 The sample as a whole holds a higher share of actives than the screen did.

The molecules below were run against Protein Mdm4 (Homo sapiens) + E3 ubiquitin-protein ligase Mdm2 (Homo sapiens) (UniProt O15151+Q00987) (assay: disruptors of Mdm2/MdmX RING complex – cell-based, luminescence, split luciferase, SaOS-2, uHTS, primary screen (AID 485346)). Conditions: SaOS-2 split-luciferase Mdm2/MdmX complementation, at 8 µM, active compounds read high.
Chain of Protein Mdm4 (Homo sapiens) + E3 ubiquitin-protein ligase Mdm2 (Homo sapiens) (O15151 whole entry, looked up): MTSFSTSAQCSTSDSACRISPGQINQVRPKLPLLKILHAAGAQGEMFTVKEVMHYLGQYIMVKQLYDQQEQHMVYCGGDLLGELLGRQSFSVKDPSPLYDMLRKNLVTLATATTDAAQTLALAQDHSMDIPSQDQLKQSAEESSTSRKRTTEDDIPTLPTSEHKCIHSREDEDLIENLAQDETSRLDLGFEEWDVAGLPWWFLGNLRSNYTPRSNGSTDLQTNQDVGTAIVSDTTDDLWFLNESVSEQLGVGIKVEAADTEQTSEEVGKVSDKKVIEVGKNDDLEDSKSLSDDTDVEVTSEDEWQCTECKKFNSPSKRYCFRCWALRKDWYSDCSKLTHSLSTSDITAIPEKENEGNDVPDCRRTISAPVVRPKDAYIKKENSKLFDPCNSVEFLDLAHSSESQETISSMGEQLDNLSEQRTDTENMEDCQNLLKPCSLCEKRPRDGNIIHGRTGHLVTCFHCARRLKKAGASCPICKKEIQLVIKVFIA
Chain of Protein Mdm4 (Homo sapiens) + E3 ubiquitin-protein ligase Mdm2 (Homo sapiens) (Q00987 whole entry, looked up): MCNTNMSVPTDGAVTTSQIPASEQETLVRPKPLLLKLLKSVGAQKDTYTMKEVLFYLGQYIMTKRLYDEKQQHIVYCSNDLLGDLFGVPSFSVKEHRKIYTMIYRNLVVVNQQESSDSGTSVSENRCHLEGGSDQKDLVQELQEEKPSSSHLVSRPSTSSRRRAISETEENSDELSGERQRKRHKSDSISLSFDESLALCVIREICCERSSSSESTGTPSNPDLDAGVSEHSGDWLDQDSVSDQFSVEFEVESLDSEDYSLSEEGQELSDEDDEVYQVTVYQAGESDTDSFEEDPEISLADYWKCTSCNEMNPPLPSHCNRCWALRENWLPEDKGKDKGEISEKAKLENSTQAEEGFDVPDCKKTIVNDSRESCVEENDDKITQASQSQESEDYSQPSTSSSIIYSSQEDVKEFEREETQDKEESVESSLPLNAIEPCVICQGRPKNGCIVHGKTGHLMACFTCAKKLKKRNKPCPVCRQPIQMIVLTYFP

inhibition, active:
COc1ccc(-c2cc(C(=O)N(C)CC(=O)Nc3ccccc3Cl)c3ccccc3n2)cc1OC 54.1%
CC(=O)/C(=N\Nc1ccc(Cl)cc1Cl)Sc1cccc2cccnc12 63.2%
O=C(CSc1cccc2cccnc12)N/N=C/c1cccnc1 54.3%
CC1(C)CCSC(/C=C/c2ccccc2)=N1 85.2%
COc1ccc(C2=Nn3c(nnc3-c3ccccc3OC)SC2)cc1OC1CCCC1 88.2%
N#Cc1c(N)nc2c3c(sc(=N)c2c1N)NC(=O)CC3c1ccccc1Cl (centres undefined) 68.7%

inhibition, inactive:
O=C(O)CC12CC3CC(C1)CC(n1ncc(NCc4ccc(F)cc4)c(Cl)c1=O)(C3)C2 -8.77%
COc1ccc(CNC(=O)COC(=O)c2c(C)nn(-c3ccccc3)c2C)cc1OC -1.13%
NC(=O)COc1ccc(C23CC4CC(CC(C4)C2)C3)cc1 -45%
COc1ccc(CNC(=O)c2ccc3oc(C(C)C)nc3c2)cc1 -34.8%
COc1cc2ccccc2cc1C(=O)N(CCN(C)C)c1nc2c(F)cccc2s1 19.4%
CN[C@H](C(=O)NC[C@H]1O[C@@H](n2cnc3c(N)ncnc32)[C@H](O)[C@@H]1O)[C@@H](C)OCc1ccccc1 16.8%
CC(C)C[C@H](CO)Nc1nc(N(C)c2cccc(Cl)c2)c2ncn(C(C)C)c2n1 22.9%
O=C(c1cccs1)N(Cc1cc2ccccc2[nH]c1=O)CC1CCCO1 (centres undefined) -37.5%
CC(NC(=O)c1ccccc1F)c1cccc2ccccc12 (centres undefined) 3.89%
CCN(CC(=O)NC(C)C)C(=O)c1cc(S(=O)(=O)N2CCCCC2)ccc1N1CCCCC1 2.7%
CC(C)(C)n1nnc(CCc2nnn(C(C)(C)C)n2)n1 13.5%
Nc1nnn(CC(=O)N/N=C/c2ccccc2)n1 14.3%
O=C(O)CN1C(=O)CC(Cc2ccccc2)C1=O (centres undefined) 3.44%
Cc1nnc(SCCCCSc2nnc(C)c(=O)[nH]2)[nH]c1=O -27.7%
O=C(NNC(=O)c1cc(S(=O)(=O)N2CCCCC2)ccc1Cl)c1ccccc1O 16.6%
Cc1cc(=O)oc2cc(OCCC[n+]3ccccc3)ccc12 -31%
COc1cccc(CNC(=O)CN2C(=O)NC(Cc3ccccc3)(c3ccccc3)C2=O)c1 (centres undefined) -11%
COc1ccccc1OCCCC(=O)Nc1ccc2c(c1)OCCO2 6.28%
CCCC[C@@H]1CN=C(N)N1CCCC 16.5%
COC(=O)c1sccc1NC(=O)COc1ccc(Cl)cc1 -7.02%
COc1ccc(S(=O)(=O)N(CC(=O)N/N=C/c2ccccc2C(=O)O)c2ccccc2OC)cc1 -6.42%
CN(C)S(=O)(=O)c1ccc(N2CCCC2)c(C(=O)Nc2ccc(Br)cc2F)c1 16.4%
CSc1ncc(Sc2ccccc2)c(C(=O)O)n1 8.72%
